# Key:
# Test in all cases: DAPPL (digital affinity profiling via proximity ligation, sequencing); 10 mM Tris-HCl pH 7.5, 50 mM NaCl, 1 mM DTT, 4% glycerol, room temperature, 30 min; GST-TFs on glutathione beads, 16-mer random dsDNA library, 0.1% formaldehyde crosslink after washing; high values mean tight binding
# [1] = molecular target: T1, FEV (Homo sapiens, UniProt Q99581 1-238); conditions: protein: recombinant; tags: N-terminal GST; dsDNA, one strand shown
# T1 sequence: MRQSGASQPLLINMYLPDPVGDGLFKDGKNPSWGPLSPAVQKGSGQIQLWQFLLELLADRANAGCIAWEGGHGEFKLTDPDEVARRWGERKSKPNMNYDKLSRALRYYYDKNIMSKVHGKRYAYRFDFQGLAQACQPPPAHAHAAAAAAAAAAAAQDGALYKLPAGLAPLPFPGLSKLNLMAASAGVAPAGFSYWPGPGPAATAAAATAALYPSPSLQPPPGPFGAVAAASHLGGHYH
# Summary of the method: (§1)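 Pools of DNA-barcoded human transcription factors, expressed in yeast as GST fusions on glutathione beads and combined with a tag-only sample, were incubated with 200 nmole of a 16-mer random double-stranded DNA library. Incubation took 30 min at room temperature in Tris/NaCl/DTT/glycerol buffer and was followed by washing, 0.1% formaldehyde crosslinking, proximity ligation (BsaI/T4 ligase, 1 h, 37 °C), PCR amplification and sequencing on an Illumina NextSeq500. Binding signal is the ratio of a hexamer's read frequency for a factor to its frequency for the tag-only sample.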
# [2] = molecular target: ETV5 (Homo sapiens, UniProt P41161 1-510); conditions: protein: recombinant; tags: N-terminal GST; dsDNA, one strand shown
# ETV5, sequence (P41161 whole entry): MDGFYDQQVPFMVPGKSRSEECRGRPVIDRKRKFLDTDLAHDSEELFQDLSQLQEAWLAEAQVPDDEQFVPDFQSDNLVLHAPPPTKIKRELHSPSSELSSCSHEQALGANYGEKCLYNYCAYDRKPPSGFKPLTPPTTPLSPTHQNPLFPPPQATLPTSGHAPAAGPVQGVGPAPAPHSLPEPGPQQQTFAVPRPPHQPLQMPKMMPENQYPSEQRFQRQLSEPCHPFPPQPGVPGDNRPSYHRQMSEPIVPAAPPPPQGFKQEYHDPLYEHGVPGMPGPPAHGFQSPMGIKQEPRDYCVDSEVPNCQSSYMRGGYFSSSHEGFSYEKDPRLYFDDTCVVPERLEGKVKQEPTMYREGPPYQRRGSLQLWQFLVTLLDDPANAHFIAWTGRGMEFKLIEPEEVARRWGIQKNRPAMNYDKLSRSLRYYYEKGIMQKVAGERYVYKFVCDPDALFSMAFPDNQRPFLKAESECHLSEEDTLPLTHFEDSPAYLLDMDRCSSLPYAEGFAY
# Summary of the method: as §1
# [3] = molecular target: HSF1 (Homo sapiens, UniProt Q00613 1-529); conditions: protein: recombinant; tags: N-terminal GST; chain copies: 3; dsDNA, one strand shown
# HSF1, sequence (Q00613 whole entry): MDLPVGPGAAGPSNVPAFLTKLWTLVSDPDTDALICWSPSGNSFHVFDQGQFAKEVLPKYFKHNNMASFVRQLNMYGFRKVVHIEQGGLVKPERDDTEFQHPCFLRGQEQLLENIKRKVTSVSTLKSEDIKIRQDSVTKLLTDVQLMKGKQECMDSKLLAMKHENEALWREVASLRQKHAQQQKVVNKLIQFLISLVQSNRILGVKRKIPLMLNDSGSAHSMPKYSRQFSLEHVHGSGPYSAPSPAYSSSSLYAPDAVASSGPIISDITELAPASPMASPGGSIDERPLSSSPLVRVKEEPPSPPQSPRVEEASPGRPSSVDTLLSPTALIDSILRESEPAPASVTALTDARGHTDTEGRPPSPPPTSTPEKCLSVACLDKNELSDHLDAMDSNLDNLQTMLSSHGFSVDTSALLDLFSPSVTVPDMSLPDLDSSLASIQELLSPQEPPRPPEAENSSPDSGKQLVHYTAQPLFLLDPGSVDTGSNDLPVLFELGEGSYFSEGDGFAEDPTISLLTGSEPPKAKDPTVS
# Summary of the method: as §1
# [4] = molecular target: T2, SPIC (Homo sapiens, UniProt Q8N5J4 1-248); conditions: protein: recombinant; tags: N-terminal GST; dsDNA, one strand shown
# T2 sequence: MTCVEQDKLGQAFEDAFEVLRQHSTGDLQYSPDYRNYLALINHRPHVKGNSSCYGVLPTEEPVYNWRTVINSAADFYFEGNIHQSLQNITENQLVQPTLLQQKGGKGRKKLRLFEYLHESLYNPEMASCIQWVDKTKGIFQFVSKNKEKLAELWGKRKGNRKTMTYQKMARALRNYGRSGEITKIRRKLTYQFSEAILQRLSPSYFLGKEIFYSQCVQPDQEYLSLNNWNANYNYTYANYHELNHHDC
# Summary of the method: as §1
# [5] = molecular target: ELF4 (Homo sapiens, UniProt Q99607 1-663); conditions: protein: recombinant; tags: N-terminal GST; dsDNA, one strand shown
# ELF4, sequence (Q99607 whole entry): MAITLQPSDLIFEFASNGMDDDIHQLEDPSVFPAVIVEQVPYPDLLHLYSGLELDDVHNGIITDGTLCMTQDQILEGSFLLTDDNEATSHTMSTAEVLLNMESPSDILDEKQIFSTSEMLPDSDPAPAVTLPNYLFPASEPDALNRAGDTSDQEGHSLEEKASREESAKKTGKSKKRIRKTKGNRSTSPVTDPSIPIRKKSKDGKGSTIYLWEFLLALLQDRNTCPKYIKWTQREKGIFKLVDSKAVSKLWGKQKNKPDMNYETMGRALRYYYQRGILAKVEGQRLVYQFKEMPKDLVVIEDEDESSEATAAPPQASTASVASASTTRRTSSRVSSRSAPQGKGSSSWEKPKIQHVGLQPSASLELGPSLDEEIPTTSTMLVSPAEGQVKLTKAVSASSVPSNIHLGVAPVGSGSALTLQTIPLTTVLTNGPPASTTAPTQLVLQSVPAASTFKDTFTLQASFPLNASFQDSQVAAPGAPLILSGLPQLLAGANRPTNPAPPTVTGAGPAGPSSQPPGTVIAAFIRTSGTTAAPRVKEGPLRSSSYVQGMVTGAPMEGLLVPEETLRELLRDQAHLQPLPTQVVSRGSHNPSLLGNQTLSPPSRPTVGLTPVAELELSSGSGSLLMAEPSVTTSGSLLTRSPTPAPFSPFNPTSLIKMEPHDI
# Summary of the method: as §1
# [6] = molecular target: T3, ELK4 (Homo sapiens, UniProt P28324-2 1-405); conditions: protein: recombinant; tags: N-terminal GST; dsDNA, one strand shown
# T3 sequence: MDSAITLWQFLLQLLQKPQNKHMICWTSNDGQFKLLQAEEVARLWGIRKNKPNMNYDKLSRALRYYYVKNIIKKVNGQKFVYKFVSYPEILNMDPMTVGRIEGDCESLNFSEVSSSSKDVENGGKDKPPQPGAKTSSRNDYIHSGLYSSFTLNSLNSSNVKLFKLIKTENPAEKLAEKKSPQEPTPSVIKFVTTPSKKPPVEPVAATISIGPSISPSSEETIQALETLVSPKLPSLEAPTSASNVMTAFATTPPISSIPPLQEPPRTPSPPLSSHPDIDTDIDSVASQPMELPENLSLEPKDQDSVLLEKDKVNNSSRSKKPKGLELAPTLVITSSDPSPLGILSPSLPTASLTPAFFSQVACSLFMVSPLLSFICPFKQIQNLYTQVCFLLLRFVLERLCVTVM
# Summary of the method: as §1
# [7] = molecular target: T4, ETV2 (Homo sapiens, UniProt O00321 1-342); conditions: protein: recombinant; tags: N-terminal GST; dsDNA, one strand shown
# T4 sequence: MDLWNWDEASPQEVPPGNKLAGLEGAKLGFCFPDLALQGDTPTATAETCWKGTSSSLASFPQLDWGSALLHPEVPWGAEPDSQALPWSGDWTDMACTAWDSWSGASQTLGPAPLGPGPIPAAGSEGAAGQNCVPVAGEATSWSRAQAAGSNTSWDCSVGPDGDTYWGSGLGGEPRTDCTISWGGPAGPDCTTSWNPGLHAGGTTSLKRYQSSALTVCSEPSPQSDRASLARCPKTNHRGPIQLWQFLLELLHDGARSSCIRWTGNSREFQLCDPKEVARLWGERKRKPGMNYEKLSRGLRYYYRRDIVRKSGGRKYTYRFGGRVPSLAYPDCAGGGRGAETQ
# Summary of the method: as §1
# [8] = molecular target: T5, ELF3 (Homo sapiens, UniProt P78545 1-371); conditions: protein: recombinant; tags: N-terminal GST; dsDNA, one strand shown
# T5 sequence: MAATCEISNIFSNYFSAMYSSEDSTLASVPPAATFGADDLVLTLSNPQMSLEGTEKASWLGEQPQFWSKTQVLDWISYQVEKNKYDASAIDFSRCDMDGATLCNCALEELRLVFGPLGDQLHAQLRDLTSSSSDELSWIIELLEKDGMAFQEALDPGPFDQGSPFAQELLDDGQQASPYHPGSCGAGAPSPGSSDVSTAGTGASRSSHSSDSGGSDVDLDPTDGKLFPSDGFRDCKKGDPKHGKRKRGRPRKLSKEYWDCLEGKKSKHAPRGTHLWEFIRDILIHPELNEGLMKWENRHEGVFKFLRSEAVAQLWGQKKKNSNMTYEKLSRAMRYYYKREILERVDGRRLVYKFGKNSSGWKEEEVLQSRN
# Summary of the method: as §1
# [9] = molecular target: CRX (Homo sapiens, UniProt O43186 1-299); conditions: protein: recombinant; tags: N-terminal GST; dsDNA, one strand shown
# CRX, sequence (O43186 whole entry): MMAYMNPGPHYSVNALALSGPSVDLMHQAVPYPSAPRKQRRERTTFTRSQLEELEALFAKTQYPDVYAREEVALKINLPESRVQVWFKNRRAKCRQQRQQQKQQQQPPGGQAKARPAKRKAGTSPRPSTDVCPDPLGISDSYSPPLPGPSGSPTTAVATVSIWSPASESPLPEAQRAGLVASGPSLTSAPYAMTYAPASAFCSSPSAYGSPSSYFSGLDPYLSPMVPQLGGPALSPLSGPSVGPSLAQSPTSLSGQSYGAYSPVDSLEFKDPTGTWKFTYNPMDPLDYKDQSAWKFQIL
# Summary of the method: as §1
# [10] = molecular target: ETV1 (Homo sapiens, UniProt P50549 1-477); conditions: protein: recombinant; tags: N-terminal GST; dsDNA, one strand shown
# ETV1, sequence (P50549 whole entry): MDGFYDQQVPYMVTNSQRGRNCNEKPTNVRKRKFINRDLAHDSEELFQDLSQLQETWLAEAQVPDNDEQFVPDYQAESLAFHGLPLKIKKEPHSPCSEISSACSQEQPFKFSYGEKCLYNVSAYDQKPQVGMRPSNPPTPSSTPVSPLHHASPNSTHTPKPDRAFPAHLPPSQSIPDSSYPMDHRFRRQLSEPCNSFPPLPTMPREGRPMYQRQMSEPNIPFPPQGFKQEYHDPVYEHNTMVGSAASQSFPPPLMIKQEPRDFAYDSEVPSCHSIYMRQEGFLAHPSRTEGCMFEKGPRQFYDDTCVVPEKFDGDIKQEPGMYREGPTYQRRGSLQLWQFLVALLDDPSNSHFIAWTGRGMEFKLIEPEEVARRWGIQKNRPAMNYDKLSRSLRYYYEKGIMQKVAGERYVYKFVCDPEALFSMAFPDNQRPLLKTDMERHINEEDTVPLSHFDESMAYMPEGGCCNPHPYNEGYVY
# Summary of the method: as §1
Sequence,binding signal [1],binding signal [2],binding signal [3],binding signal [4],binding signal [5],binding signal [6],binding signal [7],binding signal [8],binding signal [9],binding signal [10]
TTTTTA,"1.34 fold enrichment (6-mer frequency, TF over GST control)","1.3 fold enrichment (6-mer frequency, TF over GST control)","1.42 fold enrichment (6-mer frequency, TF over GST control)","1.32 fold enrichment (6-mer frequency, TF over GST control)","1.34 fold enrichment (6-mer frequency, TF over GST control)","1.37 fold enrichment (6-mer frequency, TF over GST control)","1.38 fold enrichment (6-mer frequency, TF over GST control)","1.43 fold enrichment (6-mer frequency, TF over GST control)","1.65 fold enrichment (6-mer frequency, TF over GST control)","1.32 fold enrichment (6-mer frequency, TF over GST control)"
TTTAAT,"1.26 fold enrichment (6-mer frequency, TF over GST control)","1.32 fold enrichment (6-mer frequency, TF over GST control)","2.06 fold enrichment (6-mer frequency, TF over GST control)","1.25 fold enrichment (6-mer frequency, TF over GST control)","1.32 fold enrichment (6-mer frequency, TF over GST control)","1.35 fold enrichment (6-mer frequency, TF over GST control)","1.06 fold enrichment (6-mer frequency, TF over GST control)","1.3 fold enrichment (6-mer frequency, TF over GST control)","3.28 fold enrichment (6-mer frequency, TF over GST control)","1.34 fold enrichment (6-mer frequency, TF over GST control)"
TATCTA,"1.19 fold enrichment (6-mer frequency, TF over GST control)","1.14 fold enrichment (6-mer frequency, TF over GST control)","1.66 fold enrichment (6-mer frequency, TF over GST control)","1.19 fold enrichment (6-mer frequency, TF over GST control)","1.22 fold enrichment (6-mer frequency, TF over GST control)","1.2 fold enrichment (6-mer frequency, TF over GST control)","1.25 fold enrichment (6-mer frequency, TF over GST control)","1.34 fold enrichment (6-mer frequency, TF over GST control)","1.73 fold enrichment (6-mer frequency, TF over GST control)","1.14 fold enrichment (6-mer frequency, TF over GST control)"
CTCATA,"1.29 fold enrichment (6-mer frequency, TF over GST control)","1.37 fold enrichment (6-mer frequency, TF over GST control)","1.25 fold enrichment (6-mer frequency, TF over GST control)","1.46 fold enrichment (6-mer frequency, TF over GST control)","1.41 fold enrichment (6-mer frequency, TF over GST control)","1.35 fold enrichment (6-mer frequency, TF over GST control)","1.44 fold enrichment (6-mer frequency, TF over GST control)","1.34 fold enrichment (6-mer frequency, TF over GST control)","1.38 fold enrichment (6-mer frequency, TF over GST control)","1.39 fold enrichment (6-mer frequency, TF over GST control)"
CTATCC,"1.39 fold enrichment (6-mer frequency, TF over GST control)","1.49 fold enrichment (6-mer frequency, TF over GST control)","1.25 fold enrichment (6-mer frequency, TF over GST control)","1.36 fold enrichment (6-mer frequency, TF over GST control)","1.34 fold enrichment (6-mer frequency, TF over GST control)","1.56 fold enrichment (6-mer frequency, TF over GST control)","1.49 fold enrichment (6-mer frequency, TF over GST control)","1.31 fold enrichment (6-mer frequency, TF over GST control)","1.31 fold enrichment (6-mer frequency, TF over GST control)","1.36 fold enrichment (6-mer frequency, TF over GST control)"
TAGCTG,"1.16 fold enrichment (6-mer frequency, TF over GST control)","1.06 fold enrichment (6-mer frequency, TF over GST control)","1.23 fold enrichment (6-mer frequency, TF over GST control)","1.09 fold enrichment (6-mer frequency, TF over GST control)","1.2 fold enrichment (6-mer frequency, TF over GST control)","1.23 fold enrichment (6-mer frequency, TF over GST control)","1.15 fold enrichment (6-mer frequency, TF over GST control)","1.17 fold enrichment (6-mer frequency, TF over GST control)","1.38 fold enrichment (6-mer frequency, TF over GST control)","1.12 fold enrichment (6-mer frequency, TF over GST control)"
CTTTCT,"1.47 fold enrichment (6-mer frequency, TF over GST control)","1.52 fold enrichment (6-mer frequency, TF over GST control)","2.74 fold enrichment (6-mer frequency, TF over GST control)","1.67 fold enrichment (6-mer frequency, TF over GST control)","1.48 fold enrichment (6-mer frequency, TF over GST control)","1.54 fold enrichment (6-mer frequency, TF over GST control)","1.65 fold enrichment (6-mer frequency, TF over GST control)","1.73 fold enrichment (6-mer frequency, TF over GST control)","1.76 fold enrichment (6-mer frequency, TF over GST control)","1.56 fold enrichment (6-mer frequency, TF over GST control)"
